In PubChem BioAssay AID1159580 (chemical genetic matrix, 2015):
Several values for one entry are separate records, joined by “and”; a condition that tells them apart may be missing. Identical values can stand only once. The campaign covered roughly 5,500 compounds. About 2,000 (36%) were called active. Roughly 18% stayed inconclusive and do not appear here. No stated cut-off is given here; in the data, active means normalized growth mostly below about 0.91 (no sharp cut-off); inconclusive means no clear call, values can overlap the other calls; inactive means mostly above about 0.92. The list shows a part of the results.

Experiment: chemical genetic growth profiling, strain panel (AID 1159580);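 further: tested at 20 µM; growth read once vehicle control cultures reached saturation at 30 °C; 1 = growth at the plate median or of vehicle wells; lower values mean less growth of the strain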
Settings: S. cerevisiae deletion strains, growth OD

Measured: normalized growth

CC(NC(C)(C)C)C(=O)c1cccc(Cl)c1 (stereo not given)
inactive: locus YAL013W, strain DEP1, active compounds read low 1.01 | locus YAL021C, strain ccr4, active compounds read low 1.02 | locus YAL026C, strain drs2, active compounds read low 1 | locus YAL030W, strain snc1, active compounds read low 0.998 | locus YAL040C, strain CLN3, active compounds read low 0.958 | locus YBL061C, strain skt5, active compounds read low 0.993 | locus YBR009C, strain hhf1, active compounds read low 1 | locus YBR021W, strain FUR4, active compounds read low 0.995 | locus YBR023C, strain chs3, active compounds read low 0.996 | locus YBR171W, strain sec66, active compounds read low 0.996 | locus YBR229C, strain ROT2, active compounds read low 1 | locus YBR231C, strain swc5, active compounds read low 1 | locus YBR279W, strain paf1, active compounds read low 0.998 | locus YCL011C, strain gbp2, active compounds read low 1 | locus YCL016C, strain dcc1, active compounds read low 0.995 | locus YCL029C, strain bik1, active compounds read low 1.05 | locus YCL061C, strain MRC1, active compounds read low 0.994 | locus YCL069W, strain vba3, active compounds read low 0.994 | locus YCR088W, strain abp1, active compounds read low 1 | locus YDL005C, strain med2, active compounds read low 0.993 | locus YDL035C, strain GPR1, active compounds read low 1.01 | locus YDL040C, strain nat1, active compounds read low 0.994 | locus YDL074C, strain BRE1, active compounds read low 0.988 | locus YDL101C, strain DUN1, active compounds read low 1.02 | locus YDL134C, strain PPH21, active compounds read low 1 | locus YDL185W, strain tfp1, active compounds read low 1.02 | locus YDL192W, strain arf1, active compounds read low 1.03 | locus YDR001C, strain nth1, active compounds read low 1.01 | locus YDR069C, strain doa4, active compounds read low 1 | locus YDR101C, strain arx1, active compounds read low 1.03 | locus YDR137W, strain rgp1, active compounds read low 1 | locus YDR150W, strain NUM1, active compounds read low 1.01 and 0.976 | locus YDR159W, strain sac3, active compounds read low 0.997 | locus YDR162C, strain NBP2, active compounds read low 1.01 | locus YDR195W, strain ref2 0.989 | locus YDR297W, strain sur2, active compounds read low 1 | locus YDR318W, strain mcm21, active compounds read low 1.02 | locus YDR334W, strain swr1, active compounds read low 0.986 | locus YDR335W, strain msn5, active compounds read low 1 | locus YDR363W, strain ESC2, active compounds read low 1.02 | locus YDR388W, active compounds read low 1.02 | locus YDR392W, strain spt3, active compounds read low 0.978 | locus YDR502C, strain sam2, active compounds read low 1.04 | locus YEL003W, strain gim4, active compounds read low 1 | locus YEL037C, strain rad23, active compounds read low 1 | locus YEL061C, strain CIN8 (second series), active compounds read low 1 | locus YEL061C, strain CIN8, active compounds read low 1.01 | locus YER002W, strain NOP16, active compounds read low 0.979 | locus YER015W, strain faa2, active compounds read low 1 | locus YER016W, strain bim1, active compounds read low 1 | locus YER110C, active compounds read low 1.05 | locus YER111C, strain swi4, active compounds read low 0.987 | locus YER155C, strain BEM2 (second series), active compounds read low 1.01 | locus YER155C, strain BEM2, active compounds read low 1 | locus YER167W, strain BCK2, active compounds read low 1.01 | locus YFR010W, strain ubp6, active compounds read low 1 | locus YGL078C, strain dbp3, active compounds read low 1 | locus YGL086W, strain mad1, active compounds read low 1 | locus YGL167C, strain pmr1, active compounds read low 0.991 | locus YGL173C, strain kem1, active compounds read low 0.977 | locus YGL227W, strain vid30, active compounds read low 0.992 | locus YGL240W, strain doc1, active compounds read low 1.02 | locus YGL248W, strain PDE1, active compounds read low 1.01 | locus YGL253W, strain hxk2, active compounds read low 0.992 | locus YGR078C, strain PAC10, active compounds read low 1.01 | locus YGR135W, strain pre9, active compounds read low 1.02 | locus YGR229C, strain SMI1, active compounds read low 0.999 | locus YGR252W, strain gcn5, active compounds read low 0.989 | locus YHR013C, strain ard1, active compounds read low 0.976 | locus YHR027C, strain rpn1, active compounds read low 0.996 | locus YHR030C, strain SLT2, active compounds read low 1.01 and 1 | locus YHR079C, strain IRE1 (second series), active compounds read low 1.02 | locus YHR079C, strain IRE1, active compounds read low 0.999 | locus YHR094C, strain hxt1, active compounds read low 1.02 | locus YHR129C, strain ARP1, active compounds read low 1.02 | locus YHR142W, strain chs7, active compounds read low 1 | locus YHR200W, strain rpn10, active compounds read low 1.02 | locus YIL066C, strain RNR3, active compounds read low 1.01 | locus YIL073C, strain SPO22, active compounds read low 1.07 | locus YIL125W, strain kgd1, active compounds read low 1.02 | locus YIR030C, strain dcg1, active compounds read low 1.04 | locus YJL092W, strain hpr5, active compounds read low 0.995 | locus YJL095W, strain BCK1 (second series), active compounds read low 0.997 | locus YJL095W, strain BCK1, active compounds read low 1.01 and 0.995 | locus YJL115W, strain asf1, active compounds read low 0.996 | locus YJL129C, strain trk1, active compounds read low 1.01 | locus YJL134W, strain LCB3, active compounds read low 1.01 | locus YJL154C, strain vps35, active compounds read low 1.01 | locus YJL164C, strain tpk1, active compounds read low 1 | locus YJL166W, strain qcr8, active compounds read low 0.993 | locus YJL168C, strain set2, active compounds read low 1.02 | locus YJL187C, strain SWE1 (second series), active compounds read low 1.02 | locus YJL187C, strain SWE1, active compounds read low 0.996 | locus YJR043C, strain POL32, active compounds read low 1 | locus YJR066W, strain TOR1, active compounds read low 0.969
